Experimental data reported in PubChem BioAssay (NCATS).
Inconclusive results are not listed. Unmarked numbers belong to inactive results. Calls of active or inactive are those of the source. Calls follow the shape of the dose curve; as a rule, active = well fitted inhibition curve with a large enough effect; inconclusive = small, poorly fitted or top-dose-only effect; inactive = flat fitted curve, though single readings scatter.
% is scaled to controls: 0 for no effect and ±100 for the full control effect; potency is read from the fitted curve at half-maximal effect.

These molecules were tested against Ubiquitin carboxyl-terminal hydrolase 1 (Homo sapiens) (UniProt O94782) (assay: Inhibitors of USP1/UAF1: Pilot qHTS (AID 504865; also: nearly all actives have a fitted effect of over 35% in size;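 as to activity change, negative = inhibition: rhodamine fluorescence freed from ubiquitin-rhodamine substrate followed over time; top concentration of the series differs between compounds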)). Details: purified USP1/UAF1, Ub-rhodamine cleavage fluorescence; series mostly up to 114 µM; activity change, negative = inhibition: at the top concentration.
Chain of Ubiquitin carboxyl-terminal hydrolase 1 (Homo sapiens) (O94782 whole entry, looked up): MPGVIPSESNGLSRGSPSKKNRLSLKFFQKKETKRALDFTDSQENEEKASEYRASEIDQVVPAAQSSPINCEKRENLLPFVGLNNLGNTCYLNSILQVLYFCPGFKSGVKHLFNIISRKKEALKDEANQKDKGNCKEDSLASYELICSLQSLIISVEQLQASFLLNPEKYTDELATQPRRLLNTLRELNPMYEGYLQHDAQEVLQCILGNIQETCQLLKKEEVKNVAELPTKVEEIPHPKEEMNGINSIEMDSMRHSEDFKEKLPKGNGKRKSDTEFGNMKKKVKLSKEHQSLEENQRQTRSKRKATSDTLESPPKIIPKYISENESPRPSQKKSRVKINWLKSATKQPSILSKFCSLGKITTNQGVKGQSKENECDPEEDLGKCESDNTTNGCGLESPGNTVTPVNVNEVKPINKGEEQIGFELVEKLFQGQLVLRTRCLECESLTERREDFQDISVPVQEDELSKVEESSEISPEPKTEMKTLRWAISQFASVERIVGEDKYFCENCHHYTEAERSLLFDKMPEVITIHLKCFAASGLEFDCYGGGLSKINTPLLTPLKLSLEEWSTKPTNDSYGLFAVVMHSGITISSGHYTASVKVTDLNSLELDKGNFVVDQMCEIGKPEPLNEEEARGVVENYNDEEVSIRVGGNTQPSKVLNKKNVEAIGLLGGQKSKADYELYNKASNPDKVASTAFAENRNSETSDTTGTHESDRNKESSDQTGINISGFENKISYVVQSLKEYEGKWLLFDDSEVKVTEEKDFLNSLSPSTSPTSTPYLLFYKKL
Description: Deubiquitinating enzymes (DUBs) are a class of enzymes that can cleave isopeptide bond formed between the C-terminal carboxylate of ubiquitin and a lysine side-chain amino group on the target protein. Among them, ubiquitin specific proteases (USPs) constitute the largest DUB family. Human USPs are emerging as promising targets for pharmacological intervention because of their connection to a number of human diseases, including prostate, colon and breast cancer (1, 2), pediatric acute lymphoblastic leukemia (3), and familial cylindromatosis (4). The advantage of inhibiting USPs lies in the potential specificity of therapeutic intervention that can lead to better efficacy and reduce nonspecific side effects.
In a collaboration between the University of Delaware and the NIH Chemical Genomics Center, a high-throughput screen assay was developed to screen for USP1/UAF1 inhibitors. This miniaturized assay has a fluorescent read-out and is used to screen the NIH Molecular Libraries Small Molecule Repository (MLSMR) in order to identify a small molecule that inhibits USP1.
NIH Chemical Genomics Center [NCGC]
NIH Molecular Libraries Probe Centers Network [MLPCN]
Assay Submitter (PI): Zhihao Zhuang, University of Delaware
1. Priolo, C., et al. (2006) The isopeptidase USP2a protects human prostate cancer from apoptosis. Cancer Res 66, 8625-8632
2. Popov, N., et al. (2007) The ubiquitin-specific protease USP28 is required for MYC stability. Nat Cell Biol 9, 765-774
3. De Pitta, C., et al. (2005) A leukemia-enriched cDNA microarray platform identifies new transcripts with relevance to the biology of pediatric acute lymphoblastic leukemia. Haematologica 90, 890-898
4. Kovalenko, A., et al. (2003) The tumour suppressor CYLD negatively regulates NF-kappaB signalling by deubiquitination. Nature 424, 801-805
3 microliters of reagents (buffer in columns 3 and 4 as negative control and 1nM USP1/UAF1 complex in columns 1, 2, and 5-48) are dispensed into Greiner black solid bottom 1536-well assay plates. Compounds are then transferred via Kalypsys pin tool equipped with 1536-pin array (10nl slotted pins, V&P Scientific, San Diego, CA). Following an incubation step of 15 min at room temperature, 1ul of Ub-Rho substrate (150nM final concentration) is added to initiate the reaction. The plates are immediately centrifuged at 1000 rpm for 15 seconds, and subsequently transferred to a ViewLux high-throughput CCD imager (PerkinElmer) wherein kinetic measurements of fluorescence are acquired using 480 nm excitation/540 nm emission filter set (6 reads every 60 seconds, see Table 1). All reagents are diluted in an assay buffer consisting of 50mM HEPES (pH 7.8), 0.5mM EDTA, 0.1 mg/ml BSA, 1mM TCEP, and 0.01% Tween-20.
`Cl.Cl.Cl.Cl.Cl.Cl.N.N.N.N.NNNNN.NNNNN.O.O.[Ru].[Ru].[Ru]` was tested, and the Potency was 50.1 µM (active). For `C=CCN1C[C@H](C)N([C@@H](c2ccccc2)c2ccc(C(=O)N(CC)CC)cc2)C[C@H]1C`, the “activity change, negative = inhibition” value was -13.1%. For `Cn1cc(C(=O)C(=O)N[C@H]2CN3CCC2CC3)c2ccccc21`, the “activity change, negative = inhibition” value was -5.52%. With `CC(=O)[C@H]1CC[C@H]2[C@@H]3CCC4=CC(=O)CC[C@]4(C)[C@H]3CC[C@]12C` the Potency was “inactive”. `CC[C@H]1CN2CCc3cc(OC)c(OC)cc3[C@H]2C[C@@H]1C[C@@H]1NCCc2cc(OC)c(OC)cc21` was tested, and the “activity change, negative = inhibition” value was -3.2%. For `CC[C@H](Oc1ccc(Cl)cc1)C(=O)OC1C[C@H]2CC[C@@H](C1)N2C` (stereo not given in full), the “activity change, negative = inhibition” value was -10.6%. With `CC(C)(C)NC[C@@H](O)COc1cccc2[nH]c(C#N)cc12` the “activity change, negative = inhibition” value was -13.2%. In the case of `CO[C@H]1[C@@H](O)CC(OC2[C@@H](O)CC(OC3[C@@H](O)C[C@H](OC4CC[C@@]5(C)C(CCC6C5CC(O)[C@]5(C)[C@H](C7=CC(=O)OC7)CCC65O)C4)O[C@@H]3C)O[C@@H]2C)O[C@@H]1C` (stereo not given in full), the “activity change, negative = inhibition” value is reported as 2.75%. For `N[C@@H](CCCCP(=O)(O)O)C(=O)O`, the “activity change, negative = inhibition” value was -1.94%. With `CCC[C@@H]1CC2=CC(=O)CC[C@]2(C)[C@@H]2CC[C@@]3(C)[C@H](CC[C@]3(O)CCC(=O)O)[C@H]12` the “activity change, negative = inhibition” value was -10.1%. For `C=CCN1CC[C@@]23c4c5ccc(O)c4O[C@H]2/C(=N\N=C2/CC[C@@]4(O)[C@H]6Cc7ccc(O)c8c7[C@@]4(CCN6CC=C)[C@@H]2O8)CC[C@]3(O)[C@@H]1C5`, the “activity change, negative = inhibition” value was -11.3%. In the case of `CC(C)(C)c1o[nH]c(=O)c1C[C@H](N)C(=O)O`, the “activity change, negative = inhibition” value is reported as -16.1%. With `C/C(=C\C=C/[C@@H](C)C(=O)O)[C@H]1CN[C@H](C(=O)O)[C@@H]1CC(=O)O` the “activity change, negative = inhibition” value was -1.51%. `C[C@@H](N)Cn1ccc2cc(F)c(Cl)cc21` was tested, and the “activity change, negative = inhibition” value was -13.8%. With `CN(C)Cc1c[nH]c2ccccc12` the “activity change, negative = inhibition” value was -9.71% [at 54.9 µM]. `O=c1ccc2c(O)c3ccoc3cc2o1` was tested, and the “activity change, negative = inhibition” value was -14.7%. For `C[C@@]12CCC(OS(=O)(=O)O)C[C@@H]1CCC1C2CC[C@]2(C)C(=O)CCC12` (stereo not given in full), the “activity change, negative = inhibition” value was -10.1%. With `CC(=O)O[C@@H]1CN2CCC1CC2` the “activity change, negative = inhibition” value was -5.52%. In the case of `C[C@H](N)Cc1cnc[nH]1`, the “activity change, negative = inhibition” value is reported as -7.29%. For `C=CCN1C[C@H](C)N([C@H](c2ccc(C(=O)N(CC)CC)cc2)c2cccc(O)c2)C[C@H]1C`, the “activity change, negative = inhibition” value was -8.97%. For `c1ccc2c(c1)OC[C@@H](C1=NCCN1)O2`, the “activity change, negative = inhibition” value was -8.41% [at 54.9 µM]. With `N[C@H](Cc1o[nH]c(=O)c1Cl)C(=O)O` the “activity change, negative = inhibition” value was -5.44%. `c1cncc(C2=NCCC2)c1` was tested, and the “activity change, negative = inhibition” value was -3.44% [at 54.9 µM]. `CCN1C[C@]2(COC(=O)c3ccccc3N3C(=O)C[C@H](C)C3=O)CC[C@H](OC)[C@@]34[C@@H]5C[C@H]6[C@H](OC)[C@H]5[C@](O)(C[C@@H]6OC)[C@@](O)([C@@H](OC)[C@@H]23)[C@@H]14` was tested, and the “activity change, negative = inhibition” value was -2.94%. `N[C@@H](Cn1ccc(=O)n(Cc2ccc(C(=O)O)cc2)c1=O)C(=O)O` was tested, and the “activity change, negative = inhibition” value was -3.48%. In the case of `NC(N)=Nc1ccc2[nH]c3c(c2c1)C[C@]1(O)[C@@H]2Cc4ccc(O)c5c4[C@]1(CCN2CC1CC1)[C@@H]3O5`, the “activity change, negative = inhibition” value is reported as -7.97%. For `c1ccc([C@H]2CNCc3ccccc32)cc1`, the “activity change, negative = inhibition” value was -1.85%. In the case of `C=C(C)[C@H]1CN[C@H](C(=O)O)[C@@H]1CC(=O)O`, the “activity change, negative = inhibition” value is reported as -9.08%. `Oc1c(Cl)c(Cl)c(Cl)c(Cl)c1Cl` was tested, and the Potency was 79.4 µM (active). `N[C@@H](Cn1cc(I)c(=O)[nH]c1=O)C(=O)O` was tested, and the “activity change, negative = inhibition” value was -6.96%. With `COc1ccc2[nH]cc(C3=CCNCC3)c2c1` the Potency was 44.7 µM (active). In the case of `C/C(=C\[C@@H](N)C(=O)O)CP(=O)(O)O`, the “activity change, negative = inhibition” value is reported as -5.9%. `O=CN1CCCCC1C1CC[C@H]2CCCCN2C1` (stereo not given in full) was tested, and the “activity change, negative = inhibition” value was 0.539%. For `O=C(O)CNC(=O)C(CS)Cc1ccccc1` (stereo not given), the “activity change, negative = inhibition” value was -1.71%. With `C=CCN1CCC2(C)c3cc(O)ccc3C[C@H]1[C@H]2C` the “activity change, negative = inhibition” value was -8.95%. `CCCN[C@@H]1CCc2c(OC)cccc2[C@@H]1C` was tested, and the “activity change, negative = inhibition” value was -7.55%. In the case of `O=C(O)[C@@H]1C[C@H]2C[C@@H](CP(=O)(O)O)CC[C@H]2CN1`, the “activity change, negative = inhibition” value is reported as -2.73%. With `CC(C)(O)[C@@H]1[C@H]2OC(=O)[C@@H]1[C@]1(O)C[C@H]3O[C@]34C(=O)O[C@H]2[C@@]14C` (tested in a mixture with another compound) the “activity change, negative = inhibition” value was -5.1%. With `O=C1CC[C@@]2(O)[C@H]3Cc4ccc(O)c5c4[C@@]2(CCN3CC2CC2)[C@@H]1O5` the “activity change, negative = inhibition” value was -10.5%. In the case of `CCCN1C[C@H](C)N([C@H](c2ccc(C(=O)N(CC)CC)cc2)c2cccc(OC)c2)C[C@H]1C`, the “activity change, negative = inhibition” value is reported as -5.41%.
